Reference: ChEMBL document CHEMBL3433997, “St. Jude Leishmania screening dataset” (2016)

biological target: Hexose transporter 1 (Plasmodium falciparum) (UniProt O97467); assay: ST_JUDE_LEISH: Cytotoxicity at 2uM final concentration against transgenic Leishmania Mexicana promastigotes LmPfHT that are glucose transport deficient and complemented with the Plasmodium falciparum hexose transporter. Activity is measured by DNA content using SYBR green in vitro; assay type: functional

Point of comparison: `CC1CCc2c(C(=O)Nc3c(F)cc(F)cc3Br)csc2C1` (stereo not given), inhibition 0.02%. Against it:
- Cc1nc(C)c(CC(=O)Nc2ccc(-c3ccc(-c4nc5cc(C(F)(F)F)ccc5[nH]4)s3)cc2)s1 — higher, 2.1%
- CC(C)(C)c1ccc(OC(=O)c2ccc(NC(=O)N[C@@H](Cc3ccc(O)cc3)C(=O)NC3CCN(Cc4ccc(O)cc4)C3)cc2)cc1 (stereo not given in full) — higher, 4%
- O=C(/C=C/c1ccc(Cl)c(Cl)c1)NCCCCCN1CCC(NC(=O)NCCc2ccccc2)CC1 — higher, 1.69%
- Cc1c(CCC#N)c(NCc2ccccc2)n2c(nc3ccccc32)c1C#N — higher, 0.53%
- CN(C)CCN(Cc1ccccc1-c1ccc(CNCCc2ccccc2)cc1)C(=O)c1ccccc1 — higher, 2.83%
- CSc1nc2nc(C)c(Cc3cccc(F)c3)c(C)n2n1 — lower, -0.45%
- Fc1ccc2[nH]c(-c3ccc(-c4ccc(CN5CCC(CCN6CCCCC6)CC5)cc4)s3)nc2c1 — higher, 3.85%
- Cc1ccc(Nc2nc(N/N=C/c3cccc(O)c3)nc(Nc3ccc([N+](=O)[O-])cc3)n2)cc1C — higher, 3.36%
- O=c1cc(NCCCNCc2cc(Br)ccc2F)[nH]c2ccccc12 — lower, -0.63%
- O=C(NC(Cc1ccccc1)C(=O)O)c1cc(=O)c2ccccc2o1 (stereo not given) — higher, 1.17%
- CC(C)(CNCc1ccc(F)c(F)c1)c1nc(-c2ccc(Cl)c(O)c2)c(-c2ccncc2)[nH]1 — higher, 0.25%
- O=C(NCc1ccc(Cl)c(Cl)c1)c1ccc(-c2nc3cc(F)c(F)cc3[nH]2)cc1 — higher, 0.14%
- CC(=O)Nc1ccc(C(=O)NC2CCN(c3ccnc4cc(Cl)ccc34)C2)cc1 (stereo not given) — higher, 0.28%
- c1ccc(CN2CCC(NCc3ccccc3-c3cccc(CNCc4ccc5c(c4)OCO5)c3)CC2)cc1 — lower, -0.36%
- O=C(Nc1cccc(-c2cccc(-c3nc4cc(C(F)(F)F)ccc4[nH]3)c2)c1)c1cccnc1Cl — higher, 0.52%
- N#Cc1ccc2c(c1)CCN(CCC1CCC(NC(=O)c3cc4ccccc4[nH]3)CC1)CC2 (stereo not given) — higher, 5.71%
- Clc1cc(Cl)c2c(c1)C(NCCCNc1nc3ccccc3[nH]1)CCO2 (stereo not given) — higher, 43.3%
- COc1cc(OC)cc(C(=O)Nc2ccc(Nc3nc(C)cc(N(C)C)n3)cc2)c1 — higher, 12.8%
- CC(=O)OCCN1C(=O)c2ccc3c4c(ccc(c24)C1=O)C(=O)N(CCOC(C)=O)C3=O — higher, 2.04%
- COCCNCc1ccc(-c2ccccc2CNC2CCN(Cc3ccccc3)CC2)cc1 — higher, 2.36%
- O=C(O[C@@H]1CN[C@H](C#Cc2cc3c(Nc4ccc5c(cnn5Cc5ccccc5)c4)ncnc3s2)C1)N1CCCC1 — higher, 0.25%
- O=C(/C=C/c1ccccc1Cl)Nc1ccc(Br)c(OCCN2CCN(CCN3CCOCC3)CC2)c1 — higher, 1.38%
- COc1ccc(CN2CCN(C(=O)c3cccs3)CC2)c(O)c1 — higher, 11.1%
- CC(C)CC(NC(=O)c1ccc(F)cc1)C(=O)N[C@H](/C=N/N1CCNC1=O)CC(C)C (stereo not given in full) — higher, 4.41%
- CN(C)CCC1CCN(CCS(=O)(=O)c2cccc(Nc3ccc(-c4ccsc4)cn3)c2)CC1 — higher, 0.82%
- CCCN(CC1CC1)c1ncc(-c2cccc(CNCc3ccccc3O)c2)cn1 — lower, -2.3%
- Fc1cccc(C=NNc2ccnc3cc(Cl)ccc23)c1 — higher, 4.64%
- CCCc1cc(Cc2cnc(N)nc2N)cc(CCC)c1O — higher, 1.83%
- Cc1cccc2nc(-c3ccc(-c4cccc(NC(=O)c5cccc(C(N)=O)c5)c4)cc3)[nH]c12 — higher, 3.07%
- CC(C)NCc1cccc(-c2ccc(-c3nc4cc(C(F)(F)F)ccc4[nH]3)cc2)c1 — higher, 6.19%
- CC(=O)c1ccc(-c2ccc(C(=O)NCCCCN3CCC(c4ccc5c(c4OCC(N)=O)CCCC5)CC3)cc2)s1 — higher, 0.76%
- COc1ccc(CNC(=O)NC2CCN(c3ccnc(Nc4cc(OC)c(OC)c(OC)c4)n3)C2)cc1 (stereo not given) — higher, 5.45%
- CCNc1cc(C)nc(Nc2ccc(NC(=O)c3ccccc3Cl)cc2)n1 — higher, 8.33%
- OCCNc1nc(Nc2ccc(Cl)cc2)nc2ccccc12 — higher, 4.56%
- COc1ccc2nccc([C@@H](O)CN3CCC(NCc4ccc(OC)c(NC(C)=O)c4)CC3)c2c1 — lower, -2.04%
- COc1ccc(CNC2Cc3ccccc3C2)cc1-c1ccc(S(=O)(=O)NCCN2CCCC2)c(F)c1 — higher, 14%
- Cc1nc(C)c(-c2ccc(Oc3cc(Cl)cc(Cl)c3)cc2)c(O)c1Cl — higher, 3.03%
- Cc1ccc(O)cc1Nc1ccnc2ccc(C(C)(C)C)cc12 — lower, -2.63%
- COc1ccc2[nH]c(C)cc(=NN=Cc3ccccc3)c2c1 — higher, 0.32%
